Cruzain Triton = cruzain (T. cruzi) inhibition with detergent | purified cruzain, Z-FR-AMC fluorescence, 0.01% Triton | 200,000 compounds, 0.43% hits | P25779 | Potency, µM, usual class: inhibitors | AID 1478; note: nearly all actives have a fitted effect of over 40% in size
Target sequence (P25779 123-467 limits assumed): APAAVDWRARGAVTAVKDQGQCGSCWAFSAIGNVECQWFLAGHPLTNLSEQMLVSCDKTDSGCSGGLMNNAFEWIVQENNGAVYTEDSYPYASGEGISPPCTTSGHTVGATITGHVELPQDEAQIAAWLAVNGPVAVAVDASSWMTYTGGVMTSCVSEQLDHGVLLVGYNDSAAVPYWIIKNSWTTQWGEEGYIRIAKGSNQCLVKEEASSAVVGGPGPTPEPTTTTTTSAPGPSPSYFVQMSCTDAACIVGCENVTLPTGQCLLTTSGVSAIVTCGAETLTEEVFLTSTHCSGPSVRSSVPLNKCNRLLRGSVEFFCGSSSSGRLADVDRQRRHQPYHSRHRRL
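In this qHTS format, compounds are incubated with 1.5 nM cruzain for 15 min at room temperature before 2 uM Z-FR-AMC is added. Release of AMC is followed at 360/450 nm, and progress is taken as the 60 s fluorescence difference.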
Cruzain noTriton = inhibitors of Trypanosoma cruzi cruzain without detergent; P25779; purified cruzain, Z-FR-AMC fluorescence, no detergent; Potency, µM, hits mostly inhibitors; 200,000 compounds, 2.3% hits; AID 1476; note: nearly all actives have a fitted effect of over 40% in size
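Detergent-free condition (0.00005% Triton X-100) in acetate buffer pH 5.5 with DTT. 1.5 nM enzyme and compound were pre-mixed 15 min, then 2 uM Z-FR-AMC substrate added; reaction progress from fluorescence change between first and third reads (60 s).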
Of the large screens only hits and unclear results are named; the others gave an inactive call. Shown are actives, neighbours in structure and some others; about 2.4% of the full set was active somewhere. Calls come from the whole dose curve; as a rule, active = well fitted curve in the direction sought with a large enough effect; inconclusive = small, poorly fitted or top-dose-only effect, or another doubt; inactive = no such curve, though single readings can be large; an effect the other way counts as inactive or inconclusive.

Cc1cccc(NC(=O)CSc2nnc([C@@H](N)Cc3c[nH]c4ccccc34)o2)c1C	Cruzain Triton 12.6µM, Cruzain noTriton 12.6µM
CCCCC[C@H](O)/C=C/[C@H]1OC(O)C[C@H](O)[C@@H]1C/C=C\CC(=O)O (stereo partly drawn)	none
Cc1cc(NC(=O)CSc2ccc(-c3nc4cc(C)c(C)cc4[nH]3)cn2)no1	Cruzain noTriton inconclusive
Cc1cccc(CSc2nc3c(c(-c4cccs4)c2C#N)CN(C)CC3)c1	none
O=C(Nc1ccc(C(F)(F)F)cc1)C1CCCN(c2cnccn2)C1 (stereo not drawn)	none
O=C(CN1C(=O)C(c2ccc(F)cc2)=NC12CCCCCC2)Nc1ccccc1Cl	none
O=C(CCn1cnc2ccccc2c1=O)Nc1nc(-c2ccc(Br)cc2)cs1	Cruzain noTriton 25µM
COc1ccc(NC(=O)C2CCN(S(=O)(=O)c3ccc4[nH]c(=O)ccc4c3)CC2)c(OC)c1	none
CN(c1ccccc1)S(=O)(=O)c1ccc(NC(=S)NC(=O)c2ccccc2)cc1	Cruzain noTriton inconclusive
Cc1ccc(-c2nn3c(-c4cccc(Cl)c4)nnc3s2)cc1	Cruzain noTriton inconclusive
O=C(COC(=O)CNS(=O)(=O)c1c(Cl)cccc1Cl)Nc1cccnc1Cl	none
C[C@@]12CCC(=O)C=C1CC[C@@H]1[C@@H]2[C@H](O)C[C@]2(C)[C@@H]1CC[C@]2(O)C(=O)CO	none
NC(=S)N/N=C\c1c2ccccc2cc2ccccc12	Cruzain Triton 0.89µM, Cruzain noTriton 1µM
N#Cc1c(SCc2ccccc2)sc(C(=O)c2ccccc2)c1N	none
O=S(=O)(c1ccccc1)c1nc(-c2ccco2)oc1NCCN1CCOCC1	none
O=C(COc1ccc(Cl)cc1)Nc1nc(-c2ccc(S(=O)(=O)N3CCOCC3)cc2)cs1	Cruzain noTriton inconclusive
COc1cc(C)ccc1OCCOc1cc(C)ccc1Cl	Cruzain noTriton 20µM
Clc1ccc(-c2nnc(-c3ccc(Br)cc3)c(N3CCSCC3)n2)cc1	Cruzain noTriton 20µM
COc1ccc(/C=C\C(=O)Nc2ccccc2C(=O)O)cc1OC	none
Cc1cccc(NC(=O)CN(C)S(=O)(=O)c2ccc3c(c2)c(=O)n(C)c(=O)n3C)c1C	none
CN(C)c1ccc(C(CNC(=O)c2ccc(C(C)(C)C)cc2)N2CCCC2)cc1 (stereo not drawn)	none
CC(C)OC(=O)c1cc2ccccc2[nH]1	none
O=C(c1ccc(Cl)cc1)c1cn(Cc2ccccc2)c2cc3c(cc2c1=O)OCCO3	none
C[C@H](Br)C(=O)c1ccc2cc(Br)c3ccccc3c2c1	none
CCCCn1c(SCc2nc3ccccc3s2)nc2ccccc2c1=O	none
Cc1cc2nc(-c3ccc(SCC(=O)N4CCc5ccccc54)nc3)[nH]c2cc1C	Cruzain noTriton 16µM
CC1=N/C(=C/c2ccc([N+](=O)[O-])cc2)C(=O)N1c1ccc(Cl)cc1Cl	none
O=C(O)c1ccc(COc2c(F)c(F)c(F)c(F)c2F)o1	Cruzain Triton 28.2µM, Cruzain noTriton 15.8µM
O=[N+]([O-])c1cccc(C(=S)N2CCN(c3ccccc3)CC2)c1	none
COc1ccc(-c2nc3scc(CCNS(=O)(=O)c4cccc(C(C)=O)c4)n3n2)cc1	none
Cc1nn(-c2ccccc2)c(N2CCCC2)c1/C=N/NC(=O)c1cccc(S(=O)(=O)Nc2ccc(Cl)cc2)c1	Cruzain noTriton inconclusive
CCc1ccc(N2C(=O)CS(=O)(=O)C23C(=O)N(Cc2ccccc2)c2ccccc23)cc1 (stereo not drawn)	Cruzain noTriton 2.51µM
CCc1nnc(NC(=O)c2ccc(-c3ccc(Cl)cc3)o2)s1	Cruzain noTriton 16µM
COc1ccc(NC(=S)NC2CCCCCC2)c(OC)c1	none
Cc1nn(C)c(C)c1CN(C)C(=O)CCCC(=O)O	none
O=C(Nc1ccc2nc(-c3cccs3)[nH]c2c1)c1cccs1	none
Cc1ccccc1CNCCCSc1nnnn1-c1ccccc1	none
CSc1ccc(/C=C(/NC(=O)c2ccc(C)cc2)C(=O)Nc2cccc(F)c2)cc1	Cruzain noTriton 20µM
O=S(=O)(c1ccc2nc(-c3ccco3)c(-c3ccco3)nc2c1)N1CCOCC1	Cruzain Triton 22µM
Cc1c(NC(=O)CSc2ccc(Cl)cc2)cccc1-c1nc2cc(Cl)ccc2o1	Cruzain noTriton 25.1µM
O=C(CS(=O)(=O)c1nc(-c2ccc(Cl)cc2)cn1-c1ccccc1)Nc1ccc(F)cc1F	Cruzain noTriton 25µM
Cc1ccc(CN2C(=O)C3CCCN3c3ccc(S(=O)(=O)N4CCOCC4)cc32)cc1 (stereo not drawn)	none
COc1ccc(/C=C/c2nc(-c3ccccc3O)n(-c3ccccc3)n2)cc1	none
Cc1ccc(S(=O)(=O)N2Cc3ccccc3CC2C(=O)Nc2ccc3c(c2)OCO3)cc1 (stereo not drawn)	Cruzain noTriton inconclusive
COc1ccc(N(CC(=O)N/N=C/c2ccc(-c3ccc([N+](=O)[O-])cc3)o2)S(=O)(=O)c2ccc(C)cc2)cc1Cl	Cruzain noTriton 6.3µM
O=C1CCC/C(=N/NC(=O)c2ccc(CN3c4cccc5cccc(c45)S3(=O)=O)cc2)C1	none
c1ccc2c(CSc3nnc(-c4ccncc4)o3)cccc2c1	none
CCOC(=O)c1ccc(NC(=O)Cn2cnc3sc(C(=O)OCC)c(C)c3c2=O)cc1	none
COc1ccc(CNC(=O)C(=O)Nc2c3c(nn2-c2ccccc2)CSC3)cc1	Cruzain noTriton 25µM
Cc1ccc2c(c1)N[C@H](c1ccc(C(=O)O)cc1)c1cccn1-2	none
CCCc1nc2ccccc2c(=O)n1-c1cccc(OC)c1	none
CSc1nsc(/C=C/Nc2ccc(Cl)cc2)c1C#N	Cruzain noTriton inconclusive
CN1CCN(C(c2ccc(Cl)cc2Cl)c2sc3nc(-c4ccco4)nn3c2O)CC1 (stereo not drawn)	none
CC(C)Oc1cccc(-n2c(CCc3c[nH]c4ccc(Br)cc34)nc3ccccc3c2=O)c1	Cruzain noTriton 31.6µM
O=c1c2ccccc2[nH]c(=S)n1Cc1cccs1	Cruzain noTriton 25µM
CCCn1c(=N)c(C(=O)NCC2CCCO2)cc2c(=O)n3cccc(C)c3nc21 (stereo not drawn)	Cruzain Triton 32µM, Cruzain noTriton inconclusive
C/C(CC(=O)Nc1ccc(OCc2ccccc2)cc1)=N\NC(=O)C(=O)Nc1cccc(C)c1	Cruzain noTriton 32µM
Cc1ccc(NC(=O)c2cc3c(=O)n(Cc4cccnc4)ccc3nc2C)cc1F	none
CCOC(=O)N1CCN(C(=O)CN(c2cc(Cl)ccc2OC)S(=O)(=O)c2ccccc2)CC1	Cruzain noTriton inconclusive
O=S(=O)(c1ccc(Cl)cc1)n1ccc(-c2cccc(OCc3c(F)cccc3Cl)c2)n1	Cruzain noTriton 20µM
COc1ccc(OC)c2sc(NC(=O)c3ccc(S(=O)(=O)N4CCCC4)cc3)nc12	none
CC(=O)c1cccc(NC(=O)c2cnn(-c3cccc(C)c3)c2-n2cccc2)c1	none
O=C(CSc1ccccc1)Nc1nnc(COc2ccc(Cl)cc2)s1	none
Cc1cccc(N2CCN(C(=O)c3ccc(Cl)c(S(=O)(=O)NCc4ccco4)c3)CC2)c1C	none
Cc1ccc(N2C(=O)c3ccc(C(=O)N4CCOCC4)cc3C2=O)cc1C	none
NC[C@@H](O)CSP(=O)(O)O	none
NC(=S)N/N=C\c1c[nH]c2ccccc12	Cruzain Triton 0.71µM, Cruzain noTriton 0.32µM
COc1cc(-c2nn3c(-c4ccccc4)nnc3s2)cc(OC)c1OC	Cruzain noTriton inconclusive
Nc1nnc(-c2ccc(F)cc2)s1	none
C=CCn1c(-c2oc3nc(-c4ccccc4)cc(-c4ccccc4)c3c2N)n[nH]c1=S	Cruzain noTriton 25µM
COC(=O)c1c(NC(=O)COC(=O)c2ccc(C)s2)sc2c1CCCCC2	none
CC(=O)N1CC=CC1(CC(C)C)C(=O)NCc1ccccn1 (stereo not drawn)	none
